Measurements published in PubChem BioAssay AID2685 (National Center for Advancing Translational Sciences (NCATS), 2010).
The campaign covered roughly 320,000 compounds. About 2,100 (0.66%) were called active. Not shown: some 53% with an inconclusive outcome. Calls follow the shape of the dose curve; as a rule, active = well fitted inhibition curve with a large enough effect in the signal ratio, with a control signal flat (not every such curve was filed as active); inconclusive = small, poorly fitted or top-dose-only effect, or effect the other way, or a change in a side signal; inactive = flat fitted curve, though single readings scatter; the % refers to the signal ratio. Shown is part of a subset that was picked to be rich in actives.

Test: qHTS Assay for Lipid Storage Modulators in Drosophila S3 Cells;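 as to cell number change: cells counted by Cell Tracker Red CMTPX staining in the red channel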; as to lipid storage change, negative = inhibition: % is scaled to controls: 0 for no effect and ±100 for the full control effect
Conditions: BODIPY lipid droplet fluorescence, 18-24 h, cells fed with added oleic acid; cell number change: measured here: cell count max response; series mostly up to 46.1 µM; lipid storage change, negative = inhibition: at the top concentration
In short: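 Laser-scanning cytometry quantifies lipid droplet accumulation (500–530 nm total intensity; droplet/cell object ratio) in oleic acid-fed (400 uM added) Drosophila S3 cells treated with a concentration series. 20 uM Triacsin C defined 100% inhibition.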
Potency is read from the fitted curve at half-maximal effect.

Compound	lipid storage change, negative = inhibition	cell number change [%]	outcome	Potency
Cc1ccc(-c2cc(C(=O)NCCCN3CCCC3)c3ccccc3n2)cc1C	-11.6% (inactive)			
CC(Oc1cccc(Cl)c1)C(=O)Nc1ccccc1N1CCCCC1 (centres undefined)	-4.15% (inactive)	7.85		
O=C(N/N=C/c1cccc(F)c1)c1csc2c1CCCC2	2.18% (inactive)	1.41		
O=S(=O)(CCc1ccccc1)N1CCOCC1		1.99		5.8 µM (active)
COCCCn1c(SCC(=O)Nc2ccc(C)cc2)nc2ccccc2c1=O	-20% (inactive)	-12.3		
CC(C)NC(=O)C(Cc1ccccc1)N1C(=O)c2ccccc2C1=O (centres undefined)		-13.7	inactive	
Cc1cc(C)n2nc(Sc3ncccc3[N+](=O)[O-])nc2n1	-0.347% (inactive)	-8.83		
O=C(Cn1nnc(-c2cccs2)n1)NCc1ccco1	6.95% (inactive)	14.3		
CC(C)c1nc2ccc(C(=O)O)cc2[nH]1		-0.0603		23.1 µM (active)
C[C@@H](O)C1NC(=O)[C@H](CCCCN)NC(=O)c2cc([N+](=O)[O-])cc(I)c2OCC[C@@H](C(N)=O)NC1=O (some centres undefined)		-6.85	inactive	
CCOc1ccc(N(CC(=O)NCCSCc2ccccc2)S(C)(=O)=O)cc1	-19.5% (inactive)	10.5		
CC1=C(C#N)C(NC(=O)C2CCCCC2)(C(F)(F)F)C(=O)N1 (centres undefined)	5.78% (inactive)	14.5		
CN(CC1CCCO1)S(=O)(=O)c1ccc(C(=O)Nc2ccc3c(c2)OCO3)cc1 (centres undefined)	11.3% (inactive)	16.6		
CCCC(O)(CCC)C(=O)NN(C(=O)OC)c1ccccc1	7.85% (inactive)	12.3		
COc1cccc(NS(=O)(=O)c2ccc3c(c2)N(C(C)=O)CCS3)c1	-12.1% (inactive)			
O=C(NC1CCCCC1)C(c1ccc(F)cc1)N(Cc1ccco1)C(=O)CN1C(=O)c2ccccc2S1(=O)=O (centres undefined)		11.1	inactive	
CNc1snc(C)c1C(=O)OCC(=O)N(C)Cc1ccccc1		-17.1		14.6 µM (active)
O=C(Nc1nc(-c2cccs2)c(C(=O)C(F)(F)F)s1)c1ccccc1	-1.08% (inactive)			
CCc1nn(C(CC)C(=O)NCc2cccc(OC)c2OC)c(=O)c2cc3occc3n12 (centres undefined)		-13.5		10.3 µM (active)
COc1ccc(NC(=O)C(c2ccc(OC)cc2)N(C)C(=O)Cc2cccs2)cc1 (centres undefined)	19.6% (inactive)	9.03		
Cc1cc(-c2ccc(S(=O)(=O)N3CCN(c4ccc(F)cc4)CC3)s2)on1		5.9	inactive	
O=C(O)c1ccc(NC(=O)c2cn(-c3ccccc3)nc2-c2cccc(Cl)c2)cc1	-13.3% (inactive)	4.66		
O=C(C1CSC2(c3ccc(F)cc3)CCC(=O)N12)N1CCCCCC1 (centres undefined)		-5.6		18.4 µM (active)
COc1ccc(N(CC(=O)Nc2ccc(C)c(C)c2)S(=O)(=O)c2c(C)n[nH]c2C)cc1	28.1% (inactive)	4.08		

Compound	lipid storage change, negative = inhibition	cell number change [%]	outcome	Potency
CCCCC1CCC(c2nc(-c3cccnc3)no2)CC1 (centres undefined)	16.5% (inactive)	-3.76		
O=C(O)c1ccc(-n2nnnc2Oc2cccc3cccnc23)cc1		-14.4		23.1 µM (active)
COc1ccc(OC)c(NC(=O)COC(=O)CN(C)S(=O)(=O)c2ccc(C)cc2)c1	23.2% (inactive)	1.08		
Cc1csc(NC(=O)CCC(=O)N(CC(=O)NC2CCCC2)Cc2ccco2)n1		5.63	inactive	
CC1(C)CC(CC(=O)O)CC(C)(C)N1		0.961	inactive	
Cc1cc(C)n2nc(C(=O)OCC(=O)NNC(=O)c3ccc(Cl)cc3)nc2n1	-21.1% (inactive)	-14.4		
COc1cc(/C=C/C(=O)OCC(=O)N2CCC(C)CC2)ccc1O	20% (inactive)	24.6		
Oc1c(N=Nc2ccc(F)cc2)ccc2ccccc12		-26.4		4.11 µM (active)
COc1ccc(NC(=O)N2CCCC(CNS(=O)(=O)c3cccs3)C2)c(C)c1 (centres undefined)	12.7% (inactive)	-5.03		
S=C(NCCc1ccccc1)N1CCn2cccc2C1c1cccnc1 (centres undefined)	-3.98% (inactive)	-24.1		
NS(=O)(=O)c1cc(Cl)c(NC(=O)COC(=O)c2ccccn2)c(Cl)c1	8.46% (inactive)	16.5		
C[N+]1(CCCCSc2ccc(O)cc2)CCCCC1		-4.93		4.61 µM (active)
Cc1cc(/C=N/Nc2nc(N3CCOCC3)nc(N3CCOCC3)n2)c(C)n1-c1ccccc1	0.381% (inactive)	2.32		
Cc1cccc(OCC(=O)N=Nc2c(O)[nH]c3ccc([N+](=O)[O-])cc23)c1	-6.55% (inactive)	-0.974		
O=C1C(=O)N(CCN2CCOCC2)C(c2ccccn2)/C1=C(/O)c1ccccc1 (centres undefined)	3.62% (inactive)	1.37		
COc1ccc(C=O)cc1Oc1nc(Cl)ncc1F	21.6% (inactive)	5.61		
Cc1nn(C)c(C)c1S(=O)(=O)N(CC(=O)NCCN1CCOCC1)c1ccc(C(C)C)cc1	7.54% (inactive)	12.7		
CC(=O)N1CCN(S(=O)(=O)c2c(C)n(C)c(=O)n(C)c2=O)CC1		5.18	inactive	
C/C(=N\NC(=O)CC#N)c1ccc(Oc2ccccc2)cc1	6.93% (inactive)	6.12		
CCC(Sc1nc(C)cc(=O)[nH]1)C(=O)Nc1nc2c(s1)CCCC2 (centres undefined)		-8.37		14.6 µM (active)
COc1ccc(NC(=O)C2CCCN2C(=O)NCc2ccccc2)cc1OC (centres undefined)		1.64	inactive	
C=CCc1ccc(OCCCCNC2CCCC2)c(OC)c1	-10.2% [at 9.22 µM] (inactive)	-17.8		
O=C(Cc1ccccc1)NCC(=O)OCC(=O)c1cccc([N+](=O)[O-])c1		9.41	inactive	
CCC1=NN2C(=N)/C(=C/c3ccc(OS(=O)(=O)c4ccccc4)c(OC)c3)C(=O)N=C2S1		4.58		1.84 µM (active)

Compound	lipid storage change, negative = inhibition	cell number change [%]	outcome	Potency
COCCOC(=O)/C(C#N)=C/c1cn(Cc2ccccc2)nc1-c1cccnc1	-14.1% (inactive)	-16.4		
COc1ccc(OCc2nc3ccc(S(=O)(=O)Nc4ccccc4Cl)cc3[nH]2)cc1	0.493% (inactive)	18.1		
CCN(C(=O)CN1CCCCC1)c1c(N)n(Cc2ccccc2)c(=O)[nH]c1=O	-1.92% (inactive)	1.16		
CCNC(=S)Nc1cccc([N+](=O)[O-])c1	13.2% (inactive)	16.5		
O=C(O)COc1c(-c2ccccc2)oc2ccccc2c1=O		10.5		23.1 µM (active)
Cc1ccccc1NC(=O)Cc1nnc(N)s1	0.0585% (inactive)	-0.0956		
CCCS(=O)(=O)c1nc(S(=O)(=O)c2ccc(C)cc2)c(N2CCN(C)CC2)s1			inactive	
COC(=O)c1ccc2nc(NC(=O)C(C)(C)C)sc2c1		-18.4	inactive	
Cc1nc(NS(=O)(=O)c2ccccc2)sc1NC(=O)Nc1ccc(Cl)cc1	7.91% (inactive)	3.01		
CCOC(=O)c1[nH]c2ccc(Cl)cc2c1NC(=O)c1nonc1C	-7.98% (inactive)	-14.5		
O=C(O)c1cc([N+](=O)[O-])ccc1N1CCC(Cc2ccccc2)CC1	9.81% (inactive)	4.05		
CSCCC(NC(=O)c1ccc(Cl)cc1Cl)C(=O)N(C)Cc1nc2ccccc2c(=O)[nH]1 (centres undefined)	1.6% [at 0.0737 µM] (inactive)			
Cc1cccc(Cc2c(C)[nH]c(=O)c(C#N)c2C)c1	-17.3% [at 9.22 µM] (inactive)	-1.36		
Cc1cccc(CNC(=O)c2cc(S(=O)(=O)N3CCOCC3)cn2C)c1		14.6	inactive	
CN(CCCC1CCCC1)C(=O)c1cc(COc2ccc(F)cc2F)on1	-23.9% (inactive)	15.8		
CCN(C(=O)COC(=O)c1cc(=O)c2ccccc2o1)c1c(N)n(Cc2ccccc2)c(=O)[nH]c1=O	-18.7% (inactive)			
O=C(CC1C(=O)NC2CCCCC2N1C(=O)c1ccc(F)cc1)Nc1ccccc1 (centres undefined)		18		29.1 µM (active)
COc1nc(N/N=C/c2ccc(-c3cccc([N+](=O)[O-])c3)o2)nc(N2CCOCC2)n1	7.42% (inactive)	-9.45		
COc1ccc(OCCCCOc2ccccc2Cl)cc1	-0.0266% (inactive)	0.395		
Cc1ccc(C)c(S(=O)(=O)N2CCN(C(=O)c3ccc(C)s3)CC2)c1	-9.47% (inactive)	6.27		
CC(C)(C)OC(=O)N1CCC[C@H]1c1nnc(SCc2ccccc2)o1	7.68% (inactive)	10.4		
CCOc1ccc(NC(=O)CN(C)C(=O)c2ccc(COc3ccccc3)o2)cc1OCC		24.1	inactive	
COc1cc(S(=O)(=O)NCc2ccncc2)c(OC)cc1Br		3.68		23.1 µM (active)
COc1ccc(OC)c(/C=C/C(=O)N2C(=O)c3cccc(N)c3C2=O)c1		10.9		16.4 µM (active)

Compound	lipid storage change, negative = inhibition	cell number change [%]	outcome	Potency
O=C(O)c1cc(=O)c2cc(Cl)ccc2o1		-8.2		23.1 µM (active)
CC1CCN(Cc2cc(=O)oc3ccc4ccccc4c23)CC1	9.37% (inactive)	16.9		
COc1ccc2c(c1)c(CC(=O)OCC(N)=O)c(C)n2C(=O)c1ccc(Cl)cc1	20.6% (inactive)	-0.195		
O=C1CC(c2ccco2)CC(O)=C1C=Nc1cc(Cl)ccc1Cl (centres undefined)	3.89% (inactive)	10.5		
COC(=O)c1c(NC(=O)c2ccc(N(C)S(=O)(=O)c3ccc(C)cc3)cc2)sc2c1CCCC2	8.28% (inactive)	-4.01		
COc1ccc(/C=C2/SC(=O)N(CCNC(=O)C3COc4ccccc4O3)C2=O)cc1 (centres undefined)	7.79% (inactive)	-11.7		
COc1ccc(C(=O)COC(=O)C(CCSC)NC(=O)COc2ccccc2)cc1 (centres undefined)	7.97% (inactive)	-12.5		
C=CCSc1nnc(CC(OC)OC)n1-c1ccccc1			inactive	
Cc1ccc(C(=O)CSc2nnc(-c3ccccc3)n2-c2ccccc2)o1	12.7% (inactive)	6.85		
Cc1ccc(S(=O)(=O)N2CCCCC2)cc1NC(=O)COC(=O)Cc1c(F)cccc1Cl	26.6% (inactive)	10		
Cn1c(CCN2CCN(c3ccccn3)CC2)nc2cc(NS(=O)(=O)c3ccccc3)ccc21	8.02% (inactive)	8.74		
Cc1ccc(S(=O)(=O)CCSc2nc(C)cc(C(F)(F)F)c2C#N)cc1		-21.5		16.4 µM (active)
COc1ccc(N(C)S(=O)(=O)c2cccc(C(=O)NCC(c3ccco3)N3CCCC3)c2)cc1 (centres undefined)		8.75	inactive	
Cc1cc(-n2c(C)cc(C(=O)COc3cc(F)ccc3[N+](=O)[O-])c2C)no1		1.91		8.2 µM (active)
O=C(CN1CCCCC1)Nc1cccc(Br)c1		-14.8		23.1 µM (active)
Cc1cc(NC(=O)c2ccc(C)c([N+](=O)[O-])c2)no1	-0.109% (inactive)	0.478		
COc1cc(/C=C2/C(=O)N(c3ccc(Br)cc3)N=C2C)cc([N+](=O)[O-])c1O			inactive	
O=C(CSc1nc2ccccc2[nH]1)N1CCCCC1		1.09	inactive	
O=C(COc1ccc(Cl)cc1)N(Cc1ccco1)C1CCS(=O)(=O)C1 (centres undefined)	5.44% (inactive)	5.12		
COc1ccc(OC)c(N(CC(=O)NCCSC2CCCCC2)S(=O)(=O)c2ccccc2)c1		-18.5		14.6 µM (active)
O=C(c1ccco1)N1CCN(C(=O)C2CC2)CC1	-0.297% (inactive)	3.46		
CCn1c(C)c(C)c2cc(C(=O)NCCN3CCOCC3)ccc21	26.7% (inactive)	-16.2		
Cc1oc(-c2ccoc2)nc1CN(Cc1ccccc1)CC1CC1	0.435% (inactive)	1.56		
O=C(NCCCO)/C(=C\c1cn(-c2ccccc2)nc1-c1cccnc1)NC(=O)c1ccccc1	19.7% (inactive)	19.4		
